# Unmarked numbers belong to inactive results. Results filed as inconclusive are left out. A call without a number means that no potency is given here. The source made the active and inactive calls. Unless noted, calls come from the whole dose curve.
# Columns and labels:
# [1] = Nuclear factor erythroid 2-related factor 2/antioxidant responsive element (Nrf2/ARE) small molecule agonists: qHTS cell viability counter screen in human keratinocytes (AID 1919968; active = well fitted curve in the direction sought with a large enough effect in the repeat runs; an effect the other way counts as inactive or inconclusive; note: nearly all actives have a fitted effect of over 55% in size; note: potency is the fitted concentration of half-maximal effect)
# Method in brief: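 Viability counter-screen: KeratinoSens reporter cells, DMSO-delivered compounds, 23 h at 37 C, CellTiter-Fluor fluorescence.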
# [2] = target: Gonadotropin-releasing hormone receptor (Homo sapiens) (UniProt P30968); test: Human gonadotropin-releasing hormone receptor (GnRHR) small molecule agonists, calcium flux assay in GnRHR-HEK293 cells (AID 1920063); note: nearly all actives have a fitted effect of over 35% in size
# Sequence of Gonadotropin-releasing hormone receptor (Homo sapiens) (P30968 whole entry, looked up): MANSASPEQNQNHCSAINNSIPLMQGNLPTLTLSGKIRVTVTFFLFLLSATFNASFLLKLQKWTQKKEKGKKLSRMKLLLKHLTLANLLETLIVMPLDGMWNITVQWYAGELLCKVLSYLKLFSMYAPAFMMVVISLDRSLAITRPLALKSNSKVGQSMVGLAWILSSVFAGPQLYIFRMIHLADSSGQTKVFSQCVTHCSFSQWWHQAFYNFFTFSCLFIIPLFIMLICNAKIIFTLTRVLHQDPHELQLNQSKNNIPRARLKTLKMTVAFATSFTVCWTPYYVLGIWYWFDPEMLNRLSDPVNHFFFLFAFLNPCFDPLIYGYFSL
# Method in brief: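 Tox21-format agonist screen using human GnRHR-expressing HEK293 cells and a fluorescent calcium dye; kinetic 3-min fluorescence reading after compound addition, 15-point concentration series run in triplicate.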
# [3] = p53 small molecule agonists, cell-based qHTS assay with rat liver microsomes (AID 1963578)
# Method in brief: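 With rat liver microsomes and NADPH present (0.5 mg/mL final each), p53RE-bla cells are treated with compound for 16 h at 37 C. LiveBLAzer detection mixture is then applied for 2 h at room temperature in the dark.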
# [4] = p53 small molecule agonists, cell-based qHTS assay with human liver microsomes: qHTS cell viability counter screen (AID 1963579); note: nearly all actives have a fitted effect of over 45% in size
# Method in brief: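 In this multiplexed counter screen, the reporter plates were subsequently treated with CellTiter-Glo so that cell viability, reflected by luminescence, could be recorded for p53RE-bla cells dosed 16 h with compounds under microsomal activation (HLM and NADPH).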
# [5] = p53 small molecule agonists, cell-based qHTS assay with rat liver microsomes: qHTS cell viability counter screen (AID 1963580); note: nearly all actives have a fitted effect of over 45% in size
# Method in brief: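 Intracellular ATP, by CellTiter-Glo luminescence, defines viability. HCT-116 p53RE-bla cells, 4,000 per well, were compound-treated in the presence of rat liver microsomes and NADPH for 16 h at 37 C.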
# [6] = p53 small molecule agonists, cell-based qHTS assay: qHTS cell viability counter screen (AID 1963581); note: nearly all actives have a fitted effect of over 45% in size
# Method in brief: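 Compounds are pinned onto HCT-116 p53RE-bla cells and left 16 h at 37 C. Following the reporter FRET read, ATP is quantified by CellTiter-Glo luminescence after 30 min at room temperature.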
# [7] = p53 small molecule agonists, cell-based qHTS assay (AID 1963582; active = well fitted activation curve with a large enough effect in the signal ratio in the repeat runs, not every such curve was filed as active; the % refers to the signal ratio)
# Method in brief: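 Agonist activity was scored from beta-lactamase FRET fluorescence in p53RE-bla cells treated 16 h at 37 C with compounds in DMSO, substrate incubation being 2 h at room temperature.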
# [8] = target: 5-hydroxytryptamine receptor 2A (Homo sapiens) (UniProt P28223); test: 5-hydroxytryptamine receptor 2A (HTR2A) small molecule antagonists, cell-based qHTS assay (AID 1963586); note: nearly all actives have a fitted effect of over 45% in size
# Sequence of 5-hydroxytryptamine receptor 2A (Homo sapiens) (P28223 whole entry, looked up): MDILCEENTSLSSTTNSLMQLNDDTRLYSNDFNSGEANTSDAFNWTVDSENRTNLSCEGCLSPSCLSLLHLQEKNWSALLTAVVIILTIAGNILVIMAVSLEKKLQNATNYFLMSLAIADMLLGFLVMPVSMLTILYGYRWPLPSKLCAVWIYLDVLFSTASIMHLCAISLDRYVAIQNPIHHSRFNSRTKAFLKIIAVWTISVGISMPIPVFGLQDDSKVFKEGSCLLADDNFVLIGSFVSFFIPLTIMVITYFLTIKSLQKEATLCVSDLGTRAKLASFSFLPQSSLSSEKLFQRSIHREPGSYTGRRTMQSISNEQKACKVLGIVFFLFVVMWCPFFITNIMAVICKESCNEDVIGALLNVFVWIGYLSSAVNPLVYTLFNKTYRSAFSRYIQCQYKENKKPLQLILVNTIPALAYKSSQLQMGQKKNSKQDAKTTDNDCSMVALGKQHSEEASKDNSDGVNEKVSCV
# Method in brief: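 Antagonist-mode intracellular calcium assay: DOI (4 nM) added after 5 min compound pre-incubation at room temperature to dye-loaded HTR2A-CHO cells. Fluorescence followed for 3 min, sampled every second.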
# [9] = target: 5-hydroxytryptamine receptor 2A (Homo sapiens) (UniProt P28223); test: 5-hydroxytryptamine receptor 2A (HTR2A) small molecule agonists, cell-based qHTS assay (AID 1963587); note: nearly all actives have a fitted effect of over 30% in size
# Method in brief: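 Kinetic calcium-flux fluorescence (2 min, 1 sec intervals) after compound addition in agonist mode. HTR2A-CHO cells were cultured 18 h, then dye-loaded 1 h at 37 C.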
# [10] = target: Muscarinic acetylcholine receptor M1 (Homo sapiens) (UniProt P11229); test: Cholinergic receptor muscarinic 1 (CHRM1) small molecule antagonists, cell-based qHTS assay (AID 1963588); note: nearly all actives have a fitted effect of over 40% in size; note: potency is the fitted concentration of half-maximal effect
# Sequence of Muscarinic acetylcholine receptor M1 (Homo sapiens) (P11229 whole entry, looked up): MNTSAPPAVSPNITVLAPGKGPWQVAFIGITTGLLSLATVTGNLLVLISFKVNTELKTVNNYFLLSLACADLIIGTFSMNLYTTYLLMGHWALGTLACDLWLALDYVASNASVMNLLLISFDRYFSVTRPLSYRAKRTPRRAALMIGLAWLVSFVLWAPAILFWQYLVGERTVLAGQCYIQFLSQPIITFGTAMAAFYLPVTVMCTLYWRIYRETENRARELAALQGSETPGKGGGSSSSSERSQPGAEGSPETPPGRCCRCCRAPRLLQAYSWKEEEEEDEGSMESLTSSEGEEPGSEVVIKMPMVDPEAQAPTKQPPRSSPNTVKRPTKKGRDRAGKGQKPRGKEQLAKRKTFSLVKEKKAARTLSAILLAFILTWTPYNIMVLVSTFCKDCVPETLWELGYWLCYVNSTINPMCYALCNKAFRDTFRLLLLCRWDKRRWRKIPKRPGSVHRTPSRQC
# Method in brief: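 CHRM1-CHO calcium-flux assay, antagonist mode. Cells were seeded 18 h, dye-loaded 1 h at 37 C and given compound for 5 min at RT, then acetylcholine was added at 50nM. FDSS fluorescence was read 3 min; 15 concentrations, three runs.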
# [11] = target: Muscarinic acetylcholine receptor M1 (Homo sapiens) (UniProt P11229); test: Cholinergic receptor muscarinic 1 (CHRM1) small molecule agonists, cell-based qHTS assay (AID 1963589); note: nearly all actives have a fitted effect of over 35% in size
# Method in brief: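 Stable CHRM1-CHO cells (human receptor) were incubated 18 h, dye-loaded for 1 h at 37 C and exposed to test compounds for agonist activity, with calcium-dependent fluorescence followed kinetically.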
# [12] = cAMP Responsive Elements (CRE) small molecule agonists, cell-based qHTS assay (AID 1963590)
# Method in brief: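 FRET-based beta-lactamase readout (LiveBLAzer B/G, 2 h RT) quantified CRE activation in HEK 293T CRE-bla cells after 3 h treatment with DMSO-dissolved compounds.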
# [13] = cAMP Responsive Elements (CRE) small molecule antagonists, cell-based qHTS assay (AID 1963591; active = well fitted inhibition curve with a large enough effect in the signal ratio in the repeat runs, not every such curve was filed as active; the % refers to the signal ratio)
# Method in brief: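 qHTS in CRE-bla HEK 293T cells: compound in DMSO, then 0.25 uM NKH477 (final), 3 h at 37 °C/5% CO2; beta-lactamase FRET read-out after 2 h substrate incubation.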
# [14] = target: Beta-2 adrenergic receptor (Homo sapiens) (UniProt P07550); test: Adrenergic beta2 receptor (ADRB2) small molecule antagonists, cell-based qHTS assay (AID 1963592); note: series mostly up to about 92 µM; nearly all actives have a fitted effect of over 50% in size
# Sequence of Beta-2 adrenergic receptor (Homo sapiens) (P07550 whole entry, looked up): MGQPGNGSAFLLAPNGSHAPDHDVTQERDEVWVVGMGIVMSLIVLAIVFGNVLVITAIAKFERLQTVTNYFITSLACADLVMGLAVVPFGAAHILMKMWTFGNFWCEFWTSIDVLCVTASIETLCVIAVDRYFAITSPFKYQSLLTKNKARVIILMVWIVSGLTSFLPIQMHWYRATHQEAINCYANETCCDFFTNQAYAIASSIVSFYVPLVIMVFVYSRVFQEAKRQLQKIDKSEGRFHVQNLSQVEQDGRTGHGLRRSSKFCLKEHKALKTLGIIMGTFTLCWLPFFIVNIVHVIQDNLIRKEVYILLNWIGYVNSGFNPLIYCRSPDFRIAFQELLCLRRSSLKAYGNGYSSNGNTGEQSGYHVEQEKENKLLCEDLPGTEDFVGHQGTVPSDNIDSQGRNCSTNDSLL
# Method in brief: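 Cells (CHO, stable ADRB2 overexpression) incubated 18-20hr at 37C; compounds added from DMSO; agonist mix (1nM isoproterenol, 100uM IBMX, 25uM Ro-20-1724) added; 0.5hr RT; d2-cAMP and anti-cAMP-cryptate added; 1hr RT; 665/615 nm read.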
# [15] = target: Beta-2 adrenergic receptor (Homo sapiens) (UniProt P07550); test: Adrenergic beta2 receptor (ADRB2) small molecule agonists, cell-based qHTS assay (AID 1963593);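 note: CHO cells stably overexpressing human ADRB2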
# Method in brief: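 CHO cells stably over-expressing ADRB2 were plated overnight at 37C, then dosed with compounds plus a stimulation mix containing 100uM IBMX and 25uM Ro-20-1724 for 0.5hr at room temperature. cAMP was measured by HTRF competition, 1hr.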
# [16] = target: D(2) dopamine receptor (Homo sapiens) (UniProt P14416); test: Dopamine D2 receptor (DRD2) small molecule agonists, cell-based qHTS assay (AID 1963594); note: nearly all actives have a fitted effect of over 35% in size
# Sequence of D(2) dopamine receptor (Homo sapiens) (P14416 whole entry, looked up): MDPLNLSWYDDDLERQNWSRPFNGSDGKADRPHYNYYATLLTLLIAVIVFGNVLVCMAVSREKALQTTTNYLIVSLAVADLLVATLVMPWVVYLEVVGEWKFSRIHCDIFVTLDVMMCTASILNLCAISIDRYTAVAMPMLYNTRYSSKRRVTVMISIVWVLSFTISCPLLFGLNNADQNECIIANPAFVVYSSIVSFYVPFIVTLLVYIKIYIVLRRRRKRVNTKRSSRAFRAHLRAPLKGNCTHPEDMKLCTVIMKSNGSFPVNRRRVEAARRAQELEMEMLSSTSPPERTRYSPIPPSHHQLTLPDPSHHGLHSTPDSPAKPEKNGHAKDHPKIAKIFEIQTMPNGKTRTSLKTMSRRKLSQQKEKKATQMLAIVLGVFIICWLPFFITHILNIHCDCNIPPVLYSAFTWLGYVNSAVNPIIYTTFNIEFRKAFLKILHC
# Method in brief: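 cAMP accumulation in DRD2-HEK293 cells measured by HTRF after 1 h detection; compounds added 10 min before NKH477 (200nM […]) forskolin-analogue stimulation, 30 min at room temperature, with Ro20-1724 present at 0.1 mM final.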
# [17] = target: D(2) dopamine receptor (Homo sapiens) (UniProt P14416); test: Dopamine D2 receptor (DRD2) small molecule antagonists, cell-based qHTS assay (AID 1963595; active = well fitted inhibition curve with a large enough effect in the signal ratio in the repeat runs, with a control signal flat; the % refers to the signal ratio)
# Method in brief: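 Antagonism was scored as restored cAMP in HEK293-DRD2 cells. These cells were stimulated with 200 nM NKH477 and 12 nM quinpirole for 30 min at room temperature, in the presence of 0.1 mM Ro20-1724.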
# [18] = G protein-coupled receptor (GPCR) small molecule agonists, calcium flux assay: HEK293 wild type cell line counter screen (AID 1920065)
# Method in brief: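 In this agonist-mode screen, ATP is the positive control and DMSO the vehicle. Cells grow 18 h before a 1 h dye incubation at 37 C; signal is taken at Ex/Em 480/540 over 3 min.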
# [19] = target: KiSS-1 receptor (Homo sapiens) (UniProt Q969F8); test: Human kisspeptin (KISS1R) small molecule agonists, calcium flux assay in KISS1R-HEK293 cells (AID 1920064; active = well fitted curve in the direction sought with a large enough effect in the repeat runs; an effect the other way counts as inactive or inconclusive)
# Sequence of KiSS-1 receptor (Homo sapiens) (Q969F8 whole entry, looked up): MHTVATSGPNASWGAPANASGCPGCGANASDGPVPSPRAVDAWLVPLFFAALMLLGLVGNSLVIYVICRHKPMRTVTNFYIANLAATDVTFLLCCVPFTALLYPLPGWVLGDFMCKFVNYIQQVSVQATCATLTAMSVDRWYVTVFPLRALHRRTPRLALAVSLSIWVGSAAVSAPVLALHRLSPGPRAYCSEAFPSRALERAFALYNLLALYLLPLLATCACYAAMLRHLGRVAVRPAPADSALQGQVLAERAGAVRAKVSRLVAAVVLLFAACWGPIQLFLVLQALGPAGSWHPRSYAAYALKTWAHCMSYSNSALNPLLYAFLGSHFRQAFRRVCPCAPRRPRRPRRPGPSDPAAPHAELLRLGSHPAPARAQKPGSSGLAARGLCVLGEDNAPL
# Method in brief: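 Intracellular calcium mobilization in KISS1R-HEK293 cells was recorded by fluorescence (Ex/Em 480/540) for 3 min following compound addition to cells pre-loaded 1 h with calcium dye.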
# [20] = p53 small molecule agonists, cell-based qHTS assay with human liver microsomes (AID 1963577);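 note: p53 response element beta-lactamase reporter cells with liver microsomes plus NADPH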
# Method in brief: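 16 h, 37 C exposure of p53RE-bla cells to compounds with human liver microsomes and NADPH (0.5 mg/mL final each); detection via LiveBLAzer mixture, 2 h dark at room temperature.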
Structure (SMILES),Potency [1],Potency [2],Potency [3],Potency [4],Potency [5],Potency [6],Potency [7],Potency [8],Potency [9],Potency [10],Potency [11],Potency [12],Potency [13],Potency [14],Potency [15],Potency [16],Potency [17],Potency [18],Potency [19],Potency [20]
CC1(C)C(=O)N(Br)C(=O)N1Br,inactive,inactive,inactive,inactive,inactive,inactive,inactive,inactive,inactive,inactive,inactive,inactive,inactive,inactive,inactive,inactive,inactive,–,–,–
Cc1c[nH]c(=S)[nH]c1=O,inactive,inactive,–,inactive,inactive,inactive,–,inactive,inactive,inactive,inactive,inactive,inactive,inactive,inactive,inactive,inactive,inactive,–,–
C=C(C)C(=O)OCCCCCCCCCC,inactive,inactive,–,–,inactive,inactive,–,inactive,inactive,42.4 µM (active),inactive,inactive,inactive,–,inactive,inactive,inactive,inactive,–,–
CCCCOC(=O)CCC(C)=O,inactive,inactive,–,–,inactive,inactive,–,inactive,inactive,inactive,inactive,inactive,–,inactive,–,inactive,inactive,inactive,–,–
Brc1cc2ccccc2c2ccccc12,30.9 µM (active),–,inactive,inactive,inactive,inactive,–,inactive,–,inactive,inactive,inactive,–,–,–,inactive,inactive,inactive,inactive,inactive

# From PubChem BioAssay (Tox21)
